Assay results published in PubChem BioAssay AID1159580 (chemical genetic matrix, 2015).
Among all 5,500 compounds or so, about 2,000 (36%) were called active. Inconclusive results (about 18%) are left out. Cut-off read from the data, not from the text of the source: active = normalized growth mostly below about 0.91 (no sharp cut-off); inconclusive = no clear call, values can overlap the other calls; inactive = mostly above about 0.92. The list shows a part of the results.

Assay: chemical genetic growth profiling, strain panel (AID 1159580);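 note: tested at 20 µM; growth read once vehicle control cultures reached saturation at 30 °C; 1 = growth at the plate median or of vehicle wells; lower values mean less growth of the strain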
Conditions: growth OD

Measured: normalized growth

Cc1ccc(S(=O)(=O)N2CCCCCC2)cc1
inactive: S. cerevisiae deletion strains, locus YAL013W, strain DEP1, active compounds read low 0.98 | S. cerevisiae deletion strains, locus YBR229C, strain ROT2, active compounds read low 0.997 | S. cerevisiae deletion strains, locus YCL061C, strain MRC1, active compounds read low 0.997 | S. cerevisiae deletion strains, locus YDL101C, strain DUN1, active compounds read low 0.985 | S. cerevisiae deletion strains, locus YDL134C, strain PPH21, active compounds read low 0.999 | S. cerevisiae deletion strains, locus YDR150W, strain NUM1, active compounds read low 0.976 | S. cerevisiae deletion strains, locus YEL061C, strain CIN8, active compounds read low 1.01 | S. cerevisiae deletion strains, locus YGR078C, strain PAC10, active compounds read low 0.985 | S. cerevisiae deletion strains, locus YGR229C, strain SMI1, active compounds read low 0.988 | S. cerevisiae deletion strains, locus YHR030C, strain SLT2, active compounds read low 0.896 | S. cerevisiae deletion strains, locus YHR087W, strain rtc3, active compounds read low 1.03 | S. cerevisiae deletion strains, locus YJR043C, strain POL32, active compounds read low 0.999 | S. cerevisiae deletion strains, locus YJR075W, strain HOC1, active compounds read low 0.998 | S. cerevisiae deletion strains, locus YLR039C, strain RIC1, active compounds read low 0.881 | S. cerevisiae deletion strains, locus YLR058C, strain SHM2 (second series), active compounds read low 0.998 | S. cerevisiae deletion strains, locus YLR085C, strain ARP6, active compounds read low 0.921 | S. cerevisiae deletion strains, locus YLR262C, strain YPT6, active compounds read low 0.928 | S. cerevisiae deletion strains, locus YML094W, strain GIM5, active compounds read low 1.02 | S. cerevisiae deletion strains, locus YMR219W, strain ESC1, active compounds read low 0.983 | S. cerevisiae deletion strains, locus YMR263W, strain SAP30, active compounds read low 1 | S. cerevisiae deletion strains, locus YNL153C, strain GIM3, active compounds read low 0.987 | S. cerevisiae deletion strains, locus YNL298W, strain CLA4 (second series), active compounds read low 0.983 | S. cerevisiae deletion strains, locus YNL322C, strain KRE1, active compounds read low 0.972 | S. cerevisiae deletion strains, locus YNR030W, strain Alg12, active compounds read low 0.983 | S. cerevisiae deletion strains, locus YOL006C, strain TOP1, active compounds read low 0.961 | S. cerevisiae deletion strains, locus YPL055C, strain LGE1, active compounds read low 1.04 | S. cerevisiae deletion strains, locus YPL241C, strain CIN2, active compounds read low 0.984 | S. cerevisiae deletion strains, locus YPR135W, strain CTF4, active compounds read low 0.843 | S. cerevisiae strains, strain wild type, active compounds read low 1
